Data from PubChem BioAssay (NCATS).
Results filed as inconclusive are left out. Calls of active or inactive are those of the source. Unless noted, calls come from the whole dose curve; as a rule, active = well fitted curve in the direction sought with a large enough effect; inconclusive = small, poorly fitted or top-dose-only effect, or another doubt; inactive = no such curve, though single readings can be large; an effect the other way counts as inactive or inconclusive.

Legend:
[1] = target: Lysosomal acid glucosylceramidase (Homo sapiens) (UniProt P04062); experiment: Glucocerebrosidase-p2 (AID 348; in the data active = potency below about 10 µM; note: potency is the fitted concentration of half-maximal effect); conditions: purified GBA, blue fluorogenic substrate, 40 min
Chain of Lysosomal acid glucosylceramidase (Homo sapiens) (P04062 whole entry, looked up): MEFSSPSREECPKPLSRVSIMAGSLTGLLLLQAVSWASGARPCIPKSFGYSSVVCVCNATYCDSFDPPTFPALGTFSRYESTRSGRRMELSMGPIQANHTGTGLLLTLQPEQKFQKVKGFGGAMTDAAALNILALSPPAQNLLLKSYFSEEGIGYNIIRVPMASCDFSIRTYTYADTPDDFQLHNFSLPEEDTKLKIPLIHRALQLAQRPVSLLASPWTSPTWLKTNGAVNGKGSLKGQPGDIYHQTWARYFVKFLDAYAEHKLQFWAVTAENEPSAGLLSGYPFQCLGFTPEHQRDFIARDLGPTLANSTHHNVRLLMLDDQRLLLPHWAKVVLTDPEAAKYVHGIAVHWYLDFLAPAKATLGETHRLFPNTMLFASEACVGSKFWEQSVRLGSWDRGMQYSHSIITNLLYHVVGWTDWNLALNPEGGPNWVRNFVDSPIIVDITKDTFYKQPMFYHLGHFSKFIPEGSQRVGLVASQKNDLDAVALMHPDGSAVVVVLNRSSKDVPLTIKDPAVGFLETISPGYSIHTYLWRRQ
Summary of the method: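 Normal human glucocerebrosidase (0.2 nM) with blue fluorogenic substrate (80 uM final) in citrate/phosphate pH 5.9 with 10mM sodium taurocholate, 0.01% tween-20; 40 min RT, NaOH/glycine stop; fluorescence Ex 365/Em 440; AC50 from a titration from 0.6 nM upwards.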

[2] = AP1 Signaling Pathway (AID 357; active = well fitted curve in either direction with a large enough effect, not every such curve was filed as active;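 note: ME-180 reporter cells stimulated with EGF at its EC50 level; % is set by controls: 0 for no effect and ±100 for the full control effect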)
Summary of the method: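 Read-out was the 460nm/530nm emission ratio (excitation 405nm) after CCF4 loading for 2.5 hours at room temperature. Cells carried an AP-1-driven beta-lactamase reporter, were stimulated with EC50 EGF plus compound for 5 hours, and AC50 values came from titrations.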

[3] = target: Cytochrome P450 1A2 (Homo sapiens) (UniProt P05177); experiment: p450-cyp1a2 (AID 410; calls by dose curve; note: potency is the fitted concentration of half-maximal effect;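 for activity change, negative = inhibition: -100% = full effect of reference inhibitor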)
Chain of Cytochrome P450 1A2 (Homo sapiens) (P05177 whole entry, looked up): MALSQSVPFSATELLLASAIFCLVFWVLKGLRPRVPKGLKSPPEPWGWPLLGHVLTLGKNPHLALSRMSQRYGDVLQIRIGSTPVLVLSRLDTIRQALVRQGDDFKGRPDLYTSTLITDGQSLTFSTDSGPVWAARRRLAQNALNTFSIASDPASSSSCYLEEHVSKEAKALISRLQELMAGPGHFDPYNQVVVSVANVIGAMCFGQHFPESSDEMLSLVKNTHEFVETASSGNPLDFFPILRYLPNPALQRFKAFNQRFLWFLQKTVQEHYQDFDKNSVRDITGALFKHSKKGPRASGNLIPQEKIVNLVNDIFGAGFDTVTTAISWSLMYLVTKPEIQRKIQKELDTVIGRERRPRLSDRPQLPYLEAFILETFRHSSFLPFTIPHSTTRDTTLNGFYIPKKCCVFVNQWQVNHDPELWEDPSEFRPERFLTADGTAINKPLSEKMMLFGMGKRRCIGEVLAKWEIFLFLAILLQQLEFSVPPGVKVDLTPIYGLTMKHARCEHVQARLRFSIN
Summary of the method: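 20nM CYP1A2, 100uM Luciferin-ME (=Km), 100mM KPO4; cpd 10 min RT; +NADPH regen, 60 min RT; stop/detect 20 min; luminescence. Normalized to furafylline 57 uM = full inhibition.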

[4] = target: Glucocorticoid receptor (Homo sapiens) (UniProt P04150); experiment: GR-EFC Redistribution (AID 451; calls by dose curve; note: potency is the fitted concentration of half-maximal effect); conditions: CHO-K1 GR-EFC translocation, beta-gal luminescence, 2 h
Chain of Glucocorticoid receptor (Homo sapiens) (P04150 whole entry, looked up, the tested form may be a part): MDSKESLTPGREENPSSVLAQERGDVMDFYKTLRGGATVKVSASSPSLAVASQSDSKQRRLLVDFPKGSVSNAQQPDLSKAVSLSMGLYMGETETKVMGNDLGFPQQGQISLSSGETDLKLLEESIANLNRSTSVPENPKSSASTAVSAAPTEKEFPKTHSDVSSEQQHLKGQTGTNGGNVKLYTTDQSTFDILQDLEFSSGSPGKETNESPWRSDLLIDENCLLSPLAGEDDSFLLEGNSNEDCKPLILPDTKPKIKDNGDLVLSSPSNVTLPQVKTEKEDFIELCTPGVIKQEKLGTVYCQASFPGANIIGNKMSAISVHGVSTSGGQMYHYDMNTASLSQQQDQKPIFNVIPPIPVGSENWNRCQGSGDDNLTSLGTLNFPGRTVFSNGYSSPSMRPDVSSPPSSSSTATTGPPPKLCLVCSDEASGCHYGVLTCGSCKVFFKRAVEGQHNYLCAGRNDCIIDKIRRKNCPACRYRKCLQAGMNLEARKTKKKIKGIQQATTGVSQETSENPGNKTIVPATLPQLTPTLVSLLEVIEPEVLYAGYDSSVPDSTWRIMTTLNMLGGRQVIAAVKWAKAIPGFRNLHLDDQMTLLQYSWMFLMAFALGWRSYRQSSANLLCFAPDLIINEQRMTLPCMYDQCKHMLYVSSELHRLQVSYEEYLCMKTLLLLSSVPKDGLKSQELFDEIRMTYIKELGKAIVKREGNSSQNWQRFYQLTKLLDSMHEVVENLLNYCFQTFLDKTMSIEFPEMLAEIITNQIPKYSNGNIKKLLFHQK
Summary of the method: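 CHO-K1 cells expressing nuclear EA and GR-ED fragments of b-gal; compounds titrated up to 46 uM final, 2 h at 37 C. GR nuclear translocation read as complemented b-gal luminescence after 1 h RT detection.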

[5] = target: Mitogen-activated protein kinase 10 (Mus musculus) (UniProt Q61831); experiment: JNK3 AlphaScreen Assay (AID 530; active = well fitted curve in either direction with a large enough effect, not every such curve was filed as active;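 note: kinase came from lysate of stimulated human HepG2 cells; signal reports phosphorylation of biotinylated GST-cJun 1-79 at Ser73 with 10 µM ATP; % is set by controls: 0 for no effect and ±100 for the full control effect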)
Summary of the method: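 HepG2 lysate (IL-1b/TNFa pre-activated) + biotin-GST-cJun 1-79 + anti-pSer73 cJun; cpd titration, 15 min RT; ATP 10 uM start; Tris pH 7.6, MgCl2, DTT, vanadate; beads in EDTA buffer; AlphaScreen.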

[6] = target: 3',5'-cyclic-AMP phosphodiesterase 4B (Homo sapiens) (UniProt Q07343); experiment: qHTS Assay for Inhibitors of PDE-IV (AID 607; active = well fitted activation curve with a large enough effect in the main read-out, with a control signal flat, not every such curve was filed as active; note: % of control where 0% means no effect)
Chain of 3',5'-cyclic-AMP phosphodiesterase 4B (Homo sapiens) (Q07343 whole entry, looked up): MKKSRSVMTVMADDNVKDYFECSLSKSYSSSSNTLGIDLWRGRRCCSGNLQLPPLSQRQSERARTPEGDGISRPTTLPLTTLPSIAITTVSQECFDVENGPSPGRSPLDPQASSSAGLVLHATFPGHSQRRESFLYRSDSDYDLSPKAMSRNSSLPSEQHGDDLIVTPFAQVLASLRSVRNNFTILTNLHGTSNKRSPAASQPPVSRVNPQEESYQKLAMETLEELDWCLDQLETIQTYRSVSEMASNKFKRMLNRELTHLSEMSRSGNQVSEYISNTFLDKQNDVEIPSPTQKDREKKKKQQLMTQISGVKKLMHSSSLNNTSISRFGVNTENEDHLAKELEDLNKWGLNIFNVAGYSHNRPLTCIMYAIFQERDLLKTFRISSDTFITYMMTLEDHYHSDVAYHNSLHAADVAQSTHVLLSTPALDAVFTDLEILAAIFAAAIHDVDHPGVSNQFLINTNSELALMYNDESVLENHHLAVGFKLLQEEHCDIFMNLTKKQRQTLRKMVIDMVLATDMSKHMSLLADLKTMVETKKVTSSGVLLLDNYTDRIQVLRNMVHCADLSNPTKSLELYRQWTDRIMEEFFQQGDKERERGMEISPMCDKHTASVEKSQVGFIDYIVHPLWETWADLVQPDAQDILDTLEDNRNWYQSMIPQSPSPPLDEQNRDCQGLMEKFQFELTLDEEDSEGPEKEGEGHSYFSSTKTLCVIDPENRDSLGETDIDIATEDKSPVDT
Summary of the method: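 Live HEK293 cells with a modified cyclic nucleotide-gated (CNG) channel report intracellular cAMP via membrane-potential dye fluorescence (ex 535/em 590 nm). Endogenous PDE-IV was targeted. Compounds were tested at up to 22.9 uM final; RO 20-1724 100 uM served as control.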

[7] = target: Cytochrome P450 3A4 (Homo sapiens) (UniProt P08684); experiment: qHTS Assay for Activators of Cytochrome P450 3A4 (AID 885); note: nearly all actives have a fitted effect of over 65% in size; note: potency is the fitted concentration of half-maximal effect
Chain of Cytochrome P450 3A4 (Homo sapiens) (P08684 whole entry, looked up): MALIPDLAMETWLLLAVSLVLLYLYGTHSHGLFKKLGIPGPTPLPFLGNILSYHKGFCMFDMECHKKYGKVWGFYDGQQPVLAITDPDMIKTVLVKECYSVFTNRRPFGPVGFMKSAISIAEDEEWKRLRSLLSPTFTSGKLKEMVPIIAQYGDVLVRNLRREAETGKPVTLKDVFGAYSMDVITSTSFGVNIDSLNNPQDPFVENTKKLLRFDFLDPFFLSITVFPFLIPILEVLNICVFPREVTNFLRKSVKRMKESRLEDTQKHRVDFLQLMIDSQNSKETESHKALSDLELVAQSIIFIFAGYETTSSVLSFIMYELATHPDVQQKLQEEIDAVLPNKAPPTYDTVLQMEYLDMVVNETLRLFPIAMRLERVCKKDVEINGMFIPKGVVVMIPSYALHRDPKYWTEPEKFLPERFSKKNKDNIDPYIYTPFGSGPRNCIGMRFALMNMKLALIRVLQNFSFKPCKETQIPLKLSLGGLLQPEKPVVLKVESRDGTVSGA
Summary of the method: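 Using 20nM recombinant human CYP3A4 in potassium phosphate (200mM), substrate Luciferin-PPXE at 25uM, luminescent luciferin detection followed a 60-min RT NADPH reaction; data scaled to 57 uM ketoconazole.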

[8] = qHTS Assay for Lipid Storage Modulators (AID 1519; calls by dose curve); conditions: Drosophila S3 cells, BODIPY lipid droplet/cell ratio, laser cytometry, cells loaded with oleic acid; for activity change, negative = inhibition: at 57.5 µM (top of the series)
Summary of the method: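 Cells seeded at 5,000 per well were treated with compounds over a concentration series and loaded with oleic acid (400 uM, as added). Lipid droplet fluorescence (488 nm excitation, 500-530 nm channel) was read by laser-scanning cytometry and normalized to 20 uM Triacsin C.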

[9] = Primary qHTS for small molecule stabilizers of the endoplasmic reticulum resident proteome: Secreted ER Calcium Modulated Protein (SERCaMP) assay (AID 1508630); note: % is set by controls: 0 for no effect and ±100 for the full control effect
Summary of the method: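 The SH-SY5Y reporter protocol was run at 3 concentrations up to 38.3 uM (primary) or 11 concentrations (follow-up): 16 h compound, 100 nM thapsigargin for 4 h, then extracellular luciferase luminescence.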

[10] = NFAT Signaling Pathway (AID 444; active = well fitted curve in either direction with a large enough effect, not every such curve was filed as active;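 note: carbachol stimulus at about its EC50 of 1 µM final; % is set by controls: 0 for no effect and ±100 for the full control effect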); conditions: Jurkat NFAT-bla M1, carbachol, beta-lactamase ratio, 5 h; at 7.69 µM (top of the series)
Summary of the method: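 Jurkat cells with NFAT-driven β-lactamase reporter and co-expressed M1 receptor, stimulated with carbachol (final 1 uM, ~EC50), compound titration, 5 h at 37 °C. CCF4 loaded 1 h at RT; 460/530 nm ratio gave %activity and AC50.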

[11] = Stat Signaling Pathway (AID 446; active = well fitted curve in either direction with a large enough effect, not every such curve was filed as active)
Summary of the method: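 Overnight-plated ME-180 cells bearing a STAT Inducible Element beta-lactamase reporter; 5 h co-exposure to compound and 40 pM IL-6; values normalized to 300 pM IL-6 and 125 nM JAK inhibitor controls.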

[12] = target: Glucocorticoid receptor (Homo sapiens) (UniProt P04150); experiment: GR-GFP Redistribution (AID 450;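 active = compounds whose dose series gives a full or clear partial fitted curve of increased nuclear translocation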; note: potency is the fitted concentration of half-maximal effect); conditions: U2OS GR-GFP nuclear translocation, laser cytometry, 2 h
[13] = target: Cytochrome P450 2D6 (Homo sapiens) (UniProt P10635); experiment: qHTS Assay for Inhibitors and Substrates of Cytochrome P450 2D6 (AID 891); note: potency is the fitted concentration of half-maximal effect; nearly all actives have a fitted effect of over 60% in size
Chain of Cytochrome P450 2D6 (Homo sapiens) (P10635 whole entry, looked up): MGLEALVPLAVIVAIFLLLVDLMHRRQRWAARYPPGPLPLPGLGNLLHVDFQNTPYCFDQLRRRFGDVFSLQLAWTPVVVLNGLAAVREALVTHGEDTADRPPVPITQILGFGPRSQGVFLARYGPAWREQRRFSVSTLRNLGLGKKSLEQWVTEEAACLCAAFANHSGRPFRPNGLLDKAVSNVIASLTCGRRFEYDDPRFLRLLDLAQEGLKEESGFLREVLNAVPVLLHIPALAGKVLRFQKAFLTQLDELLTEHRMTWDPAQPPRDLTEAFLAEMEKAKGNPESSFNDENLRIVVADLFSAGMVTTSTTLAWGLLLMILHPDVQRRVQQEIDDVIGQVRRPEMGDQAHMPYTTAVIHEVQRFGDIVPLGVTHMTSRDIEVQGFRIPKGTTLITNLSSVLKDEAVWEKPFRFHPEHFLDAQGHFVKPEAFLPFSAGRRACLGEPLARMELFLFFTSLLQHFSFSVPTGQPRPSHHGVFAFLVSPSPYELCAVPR
Summary of the method: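 Luminescent read-out of luciferin formed by 5 nM human CYP2D6 demethylating 30 uM Luciferin-ME EGE (Km level) over 60 min at room temperature after NADPH regeneration addition. Data normalized to full inhibition by 1.43 uM quinidine.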

[14] = target: Dual specificity protein kinase CLK4 (Homo sapiens) (UniProt Q9HAZ1); experiment: qHTS Assay for Inhibitors of CDC-like Kinase 4 (Kinase-Glo Assay) (AID 1770); note: % is set by controls: 0 for no effect and ±100 for the full control effect; nearly all actives have a fitted effect of over 65% in size
Chain of Dual specificity protein kinase CLK4 (Homo sapiens) (Q9HAZ1 whole entry, looked up): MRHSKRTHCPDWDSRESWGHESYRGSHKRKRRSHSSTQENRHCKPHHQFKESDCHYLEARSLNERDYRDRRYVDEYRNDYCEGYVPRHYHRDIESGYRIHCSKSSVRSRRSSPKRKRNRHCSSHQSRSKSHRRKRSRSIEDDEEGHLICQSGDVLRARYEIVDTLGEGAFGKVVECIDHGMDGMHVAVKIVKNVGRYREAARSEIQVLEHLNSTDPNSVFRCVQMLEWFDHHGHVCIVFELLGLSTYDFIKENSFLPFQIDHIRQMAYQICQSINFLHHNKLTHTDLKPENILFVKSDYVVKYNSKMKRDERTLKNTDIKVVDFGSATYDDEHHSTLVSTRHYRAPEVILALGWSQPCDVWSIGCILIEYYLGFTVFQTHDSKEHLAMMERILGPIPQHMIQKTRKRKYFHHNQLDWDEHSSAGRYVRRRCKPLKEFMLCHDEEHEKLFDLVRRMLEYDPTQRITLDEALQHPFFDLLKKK
Summary of the method: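 Readout: Kinase-Glo luminescence from ATP left after a 4.5 h room-temperature reaction of 25 nM Clk4 with 100 uM RS peptide and 1 uM ATP (final). Buffer: 25 mM Tris pH 7.5, 10 mM MgCl2.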

[15] = target: Dual specificity protein kinase CLK4 (Homo sapiens) (UniProt Q9HAZ1); experiment: qHTS Assay for Inhibitors of CDC-like Kinase 4 (ADP-FP Assay) (AID 1795);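 note: recombinant human CLK4 phosphorylating RS repeat peptide at 1 µM ATP; % is set by controls: 0 for no effect and ±100 for the full control effect; nearly all actives have a fitted effect of over 60% in size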
Summary of the method: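 FP readout: Orange Transcreener ADP2 tracer (4 nM) plus ADP antibody, read after 30 min at room temperature. Kinase step: 6.25 nM Clk4, 100 uM RS peptide, 1 uM ATP, pH 7.5, 1 h.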

[16] = target: Ubiquitin carboxyl-terminal hydrolase 1 (Homo sapiens) (UniProt O94782); experiment: Inhibitors of USP1/UAF1: Pilot qHTS (AID 504865);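 note: rhodamine fluorescence freed from ubiquitin-rhodamine substrate followed over time; top concentration of the series differs between compounds; % is set by controls: 0 for no effect and ±100 for the full control effect; nearly all actives have a fitted effect of over 35% in size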
Chain of Ubiquitin carboxyl-terminal hydrolase 1 (Homo sapiens) (O94782 whole entry, looked up): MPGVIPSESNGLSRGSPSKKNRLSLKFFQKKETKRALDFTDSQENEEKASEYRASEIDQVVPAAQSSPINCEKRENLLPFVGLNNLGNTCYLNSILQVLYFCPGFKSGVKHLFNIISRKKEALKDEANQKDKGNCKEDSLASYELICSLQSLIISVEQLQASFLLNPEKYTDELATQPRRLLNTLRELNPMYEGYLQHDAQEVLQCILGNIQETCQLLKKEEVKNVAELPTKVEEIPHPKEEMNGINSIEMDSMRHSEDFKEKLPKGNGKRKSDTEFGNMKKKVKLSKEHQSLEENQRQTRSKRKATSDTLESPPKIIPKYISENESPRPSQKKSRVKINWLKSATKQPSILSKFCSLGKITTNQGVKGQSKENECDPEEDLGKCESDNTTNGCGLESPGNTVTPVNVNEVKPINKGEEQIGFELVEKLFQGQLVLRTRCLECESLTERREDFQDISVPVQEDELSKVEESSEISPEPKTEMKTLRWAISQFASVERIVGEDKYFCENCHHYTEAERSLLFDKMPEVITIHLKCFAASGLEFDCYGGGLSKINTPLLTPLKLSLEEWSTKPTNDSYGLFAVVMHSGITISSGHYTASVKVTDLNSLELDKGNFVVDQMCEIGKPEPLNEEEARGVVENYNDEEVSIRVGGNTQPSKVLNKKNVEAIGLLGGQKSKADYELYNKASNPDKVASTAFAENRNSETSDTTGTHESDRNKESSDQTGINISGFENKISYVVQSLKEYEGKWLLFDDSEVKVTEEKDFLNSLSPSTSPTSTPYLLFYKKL
Summary of the method: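 1nM USP1/UAF1 + cpd, 15 min RT; start w/ Ub-Rho 150nM final; kinetic FL 480/540 nm, 6 reads q60 s. Buffer 50mM HEPES pH 7.8, 0.5mM EDTA, 1mM TCEP, 0.01% Tween-20, 0.1 mg/ml BSA.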

[17] = target: Cytochrome P450 3A4 (Homo sapiens) (UniProt P08684); experiment: qHTS Assay for Inhibitors and Substrates of Cytochrome P450 3A4 (AID 884); note: % is set by controls: 0 for no effect and ±100 for the full control effect; nearly all actives have a fitted effect of over 50% in size
Summary of the method: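 Luminescent readout of luciferin produced by CYP3A4 (20 nM) dealkylation of Luciferin-PPXE, 25 uM (its KM). NADPH-driven reaction ran 60 min at RT after 10 min compound preincubation; data scaled to 57 uM ketoconazole as 100% inhibition.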

[18] = qHTS Assay for Identification of Small Molecule Agonists for Hypoxia Response Element Signaling Pathway (AID 914; active = well fitted activation curve with a large enough effect in the signal ratio, with a control signal flat, not every such curve was filed as active; the % refers to the signal ratio; note: % of control where 0% means no effect); conditions: ME-180 HRE-bla reporter, beta-lactamase ratio, CoCl2, 17 h; activation: stronger effect = higher value
Summary of the method: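 ME-180 cells carrying an HRE-driven beta-lactamase reporter were treated with compounds in a titration series plus an EC50 level of CoCl2 for 17 h at 37 degrees Celsius; CCF4 readout as the 460nm/530nm ratio gave AC50 values.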

[19] = Confirmation and Secondary Assay for Modulators of Hemoglobin Beta Chain Splicing at IVS2 654 locus (AID 910);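 note: HeLa cells stably carrying EGFP split by mutant beta-globin IVS2-654 intron; % of control where 0% means no effect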
Summary of the method: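 HeLa cells stably expressing EGFP interrupted by β-globin IVS2-654 intron, seeded overnight in Opti-MEM/2% FCS, then treated 2 days at 37 °C. Restored splicing read as total peak GFP intensity per well by laser scanning cytometry (488 nm excitation, 500–520 nm emission); 500 nM antisense PNA as control.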

[20] = Confirmation and Secondary Assay for Modulators of Hemoglobin Beta Chain Splicing at IVS2 705 locus (AID 930);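 note: HeLa cells stably expressing the EGFP-705 splicing reporter; % of control where 0% means no effect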
Summary of the method: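 HeLa cells stably carrying EGFP interrupted by mutant beta-globin IVS2-705 intron (CMV-driven) were seeded at 500 cells/well, treated next day with compound for 2 days at 37C; corrected splicing restores EGFP, read as total peak GFP intensity per well.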

[21] = measured here: cell count channel max response
[22] = measured here: lipid channel max response

O=C(Oc1ccccc1)N1CCC2(CCCN(Cc3ccccc3)C2)CC1
0.129%: max response [8, 21]
4.78%: max response [8, 22]
inactive: Potency [1] > 11.4 µM | outcome [2] | Potency [3] | Potency [4] > 46 µM | outcome [5] | Potency [6] | Potency [7] | activity change, negative = inhibition [8] 2.57% | outcome [9]

Clc1ccccc1-c1cncnc1NCCc1cnc[nH]1
inactive: Potency [1] > 11.4 µM | outcome [2] | activity change, negative = inhibition [10] -21.6% | outcome [11] | Potency [12] > 46 µM | Potency [4] > 46 µM | outcome [5] | Potency [6] | Potency [7] | outcome [14] | outcome [15] | Potency [16] | outcome [9]
active: Potency [3] 1.58 µM | Potency [13] 3.98 µM

O=C(Nc1ccccc1)N1CC2(CCN(C(=O)Oc3ccccc3)CC2)C1
22.2%: max response [8, 22]
inactive: Potency [1] > 11.4 µM | outcome [2] | activity change, negative = inhibition [10] 23.8% | Potency [4] > 46 µM | outcome [5] | Potency [6] | Potency [17] | activation [18] -6.7% | activity change, negative = inhibition [8] 7.64% | outcome [9]
9.38%: max response [8, 21]
active: Potency [7] 15.8 µM

O=C(c1csnn1)N1CCC[C@@]2(CCN(Cc3ccncc3)C2)C1
28.5%: max response [8, 22]
21.7%: max response [8, 21]
inactive: outcome [2] | activity change, negative = inhibition [10] -2.7% | outcome [11] | Potency [4] > 46 µM | outcome [5] | Potency [6] | activity change, negative = inhibition [8] 4.95% | outcome [9]

CN1CCCCC1c1ccc(-c2cccnc2)nc1 (stereo unspecified)
inactive: Potency [7] | Potency [19] | Potency [20] | activity change, negative = inhibition [8] 6.38% | Potency [16] | outcome [9]
21.9%: max response [8, 22]
12.4%: max response [8, 21]

N#Cc1ccc(CN2CC3(CCNCC3)C2)cc1
-10.3%: max response [8, 22]
-8.82%: max response [8, 21]
inactive: outcome [2] | activity change, negative = inhibition [10] -23.5% | outcome [11] | Potency [4] > 46 µM | outcome [5] | Potency [6] | activity change, negative = inhibition [8] -3.34% | outcome [9]

c1cnc(N2CC[C@@]3(CCCNC3)C2)nc1
29%: max response [8, 22]
20.5%: max response [8, 21]
inactive: Potency [1] > 11.4 µM | outcome [2] | activity change, negative = inhibition [10] -23.9% | outcome [11] | Potency [4] > 46 µM | outcome [5] | Potency [6] | Potency [7] | activity change, negative = inhibition [8] 6.19% | outcome [9]
active: Potency [3] 25.1 µM | Potency [13] 7.94 µM
